Records with an inconclusive call do not appear. A number with no mark means an inactive call. Activity calls are given as the source filed them. Calls come from the whole dose curve; as a rule, active = well fitted cell-killing curve with a large enough effect; inconclusive = small, poorly fitted or top-dose-only effect, or effect the other way; inactive = no such curve, though single readings can be large or run the other way.
Key:
[1] = Viability qHTS for spleen associated tyrosine kinase inhibitor (SYKi) naive MV4-11 cells (AID 1963823); note: nearly all actives have a fitted effect of over 40% in size
How it was run: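 Read-out: CellTiter-Glo luminescence. Exposure: 72 hr, 37 C, 5% CO2, 95% humidity. Cells: MV4-11 without SYK inhibitor history, 500/well, qHTS format.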

[2] = Viability qHTS for spleen associated tyrosine kinase inhibitor (SYKi) drug resistant MV4-11 cells (AID 1963824); note: nearly all actives have a fitted effect of over 35% in size
How it was run: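 SYK-inhibitor-resistant MV4-11 AML cells were seeded at 500 per well onto compound and cultured 72 hours (37 °C, 5% CO2). CellTiter-Glo was then added, and after 10 min at room temperature, luminescence gave viability.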
Potency is the fitted concentration of half-maximal effect.

| SMILES | Potency [1] | Potency [2] | viability (% of control) [1] | viability, % of control [2] |
| --- | --- | --- | --- | --- |
| COc1cc(C2Oc3c(OC)cc(CCCO[C@@H]4O[C@H](CO)[C@@H](O)[C@H](O)[C@H]4O)cc3C2CO)ccc1O (stereo partly drawn) | inactive | inactive | – | – |
| CC#CC(=O)N1CC[C@@H](n2c(=O)n(-c3ccc(Oc4ccccc4)cc3)c3c(N)ncnc32)C1 | 7.42 µM (active) | 8.33 µM (active) | – | – |
| O=C(CC1NCCC[C@H]1O)Cn1cnc2cc(Br)c(Cl)cc2c1=O (stereo partly drawn) | inactive | inactive | – | – |
| C[C@@H]1CC[C@]2(C(=O)O)CC[C@]3(C)C(=CCC4[C@@]5(C)C[C@@H](O)[C@@H](O)C(C)(C)C5CC[C@]43C)C2[C@]1(C)O (stereo partly drawn) | inactive | 3.55 µM (active) | – | – |
| CN1CCC(c2c(O)cc(O)c3c(=O)cc(-c4ccccc4Cl)oc23)C(O)C1 (stereo not drawn) | 0.259 µM (active) | 0.206 µM (active) | – | – |
| O=C(O)/C=C/c1ccc(O[C@@H]2O[C@H](CO)[C@@H](O)[C@H](O)[C@H]2O)cc1 | inactive | inactive | – | – |
| COCc1c(Cl)ccc2c1CC[C@H]2c1ncc[nH]1 | inactive | inactive | – | – |
| CC(C)(O)c1ccn2c(-c3ccc(F)c(-c4ccc(F)cc4C#N)c3)cnc2c1F | 9.2 µM (active) | 8.2 µM (active) | – | – |
| C[C@@H]1CC[C@]2(C(=O)O[C@@H]3O[C@H](CO[C@@H]4O[C@H](CO)[C@@H](O)[C@H](O)[C@H]4O)[C@@H](O)[C@H](O)[C@H]3O)CC[C@]3(C)C(=CCC4[C@@]5(C)CC[C@H](O)[C@](C)(C(=O)O)C5CC[C@]43C)[C@@H]2[C@]1(C)O (stereo partly drawn) | – | – | 70.3% [at 9.25 µM] | 98.7% [at 9.25 µM] |
| C/C(=C\CCC(C)(O)c1ccc(C)cc1)C(=O)O (stereo not drawn) | inactive | inactive | – | – |
| CC1CC(O)C2(OC1=O)OC1C(O)C3C4CCC5CC(OC6OC(CO)C(O)C(O)C6OC6OC(C)C(O)C(O)C6O)CCC5(C)C4CCC3(C)C1C2C (stereo not drawn) | inactive | inactive | – | – |
| CC1(C)CC[C@]2(C(=O)OC3OC(CO)C(O)C(O)C3O)CC[C@]3(C)C(=CCC4[C@@]5(C)C[C@@H](O)[C@H](OC6OC(C(=O)O)C(O)C(O)C6O)C(C)(C)C5CC[C@]43C)[C@@H]2C1 (stereo partly drawn) | – | – | 76.2% [at 9.25 µM] | 95.5% [at 9.25 µM] |
| C=C1C(=O)OC2/C=C(\COC(C)=O)CC/C=C(\C=O)CC(OC(=O)CC(C)C)C12 (stereo not drawn) | 1.26 µM (active) | 1.12 µM (active) | – | – |
| O=C1NC(=O)[C@@H](c2cn3c4c(cccc24)CCC3)[C@@H]1c1c[nH]c2ccccc12 | 1.18 µM (active) | 1.32 µM (active) | – | – |
| O=C(O[C@H]1[C@@H]2C[C@@H]3OC[C@](O)([C@@H]1Cl)[C@H]2C(O[C@@H]1O[C@H](CO)[C@@H](O)[C@H](O)[C@H]1O)O3)c1ccc(O)c(O)c1 (stereo partly drawn) | inactive | inactive | – | – |
| COc1cc(/C=C/C=O)cc(OC)c1O[C@@H]1O[C@H](CO)[C@@H](O)[C@H](O)[C@H]1O | inactive | inactive | – | – |
| CC1(C)CC2C=C(C(=O)O)C3COC(=O)C(O)(CO)C23C1 (stereo not drawn) | inactive | inactive | – | – |
| C=C1CC[C@H]2[C@@](C)(CCC(O)[C@@]2(C)CO)[C@@H]1/C=C/C(=C\C(=O)O)C(=O)O (stereo partly drawn) | inactive | inactive | – | – |
| CN(C)Cc1ccc(-c2cnn3c(-c4cccc(NC(=O)c5cccc(C(F)(F)F)c5)c4)ccnc23)cc1 | 2.91 µM (active) | 3.66 µM (active) | – | – |
| Cn1ccnc1CCOC(c1cc2nccc(C(=O)O)c2[nH]1)c1ccccc1Cl (stereo not drawn) | inactive | inactive | – | – |
| CC[C@H](C)[C@H](NC(=O)[C@H](Cc1ccc(O)cc1)NC(=O)[C@@H](N)C(C)C)C(=O)N[C@@H](Cc1cnc[nH]1)C(=O)N1CCC[C@H]1C(=O)N[C@@H](Cc1ccccc1)C(=O)O | – | – | 98.9% [at 4.97 µM] | 102% [at 4.97 µM] |
| CC1(C)CC2C3=CCC4C5(C)CCC(OC6OC(C(=O)O)C(O)C(O)C6OC6OC(CO)C(O)C(O)C6OC6OC(CO)C(O)C(O)C6O)C(C)(CO)C5CCC4(C)C3(C)CCC2(C)C(OC2OCC(O)C(OC3OC(CO)C(O)C(O)C3O)C2O)C1O (stereo not drawn) | – | – | 96.2% [at 9.25 µM] | 112% [at 9.25 µM] |

| SMILES | Potency [1] | Potency [2] | viability (% of control) [1] | viability, % of control [2] |
| --- | --- | --- | --- | --- |
| Oc1ccc(Nc2nc(-c3ccc(Cl)cc3)cs2)cc1 | 5.8 µM (active) | 2.06 µM (active) | – | – |
| CC(C)(O)/C=C/C(=O)[C@](C)(O)[C@H]1[C@H](O)C[C@@]2(C)[C@@H]3CC=C4[C@@H](C=C(O[C@@H]5O[C@H](CO)[C@@H](O)[C@H](O)[C@H]5O)C(=O)C4(C)C)[C@]3(C)C(=O)C[C@]12C | inactive | inactive | – | – |
| CCc1c(CC(N)=O)c2cc(OCCCP(=O)(O)O)ccc2n1Cc1ccccc1 | inactive | inactive | – | – |
| CC1=C2CC(O)(C(C)(C)O)C(O[C@@H]3O[C@H](CO)[C@@H](O)[C@H](O)[C@H]3O)CC(C)C2CC1=O (stereo partly drawn) | inactive | inactive | – | – |
| CN1[C@@H]2CC[C@H]1CC(OC(=O)C(CO)c1ccccc1)C2 (stereo partly drawn) | inactive | inactive | – | – |
| C=C(C)C(=O)OC1CC2(C)OC(=CC2=O)C(=C)CC2OC(=O)C(=C)C12 (stereo not drawn) | 0.255 µM (active) | 0.36 µM (active) | – | – |
| NCc1ccc(Nc2ncc(F)c(Nc3ccccc3)n2)cc1 | 0.651 µM (active) | 1.46 µM (active) | – | – |
| CC(C)=CC1C[C@](C)(O)[C@@H]2[C@H]3CCC4[C@@]5(C)CC[C@H](O[C@@H]6OC[C@H](O)[C@H](O[C@@H]7O[C@H](CO[C@@H]8O[C@H](CO)[C@@H](O)[C@H](O)[C@H]8O)[C@@H](O)[C@H](O)[C@H]7O)[C@H]6O[C@@H]6O[C@@H](C)[C@H](O)[C@@H](O)[C@H]6O)C(C)(C)[C@@H]5CC[C@@]4(C)[C@@]34CO[C@@]2(C4)O1 (stereo partly drawn) | – | – | 74.2% [at 9.25 µM] | 96.9% [at 9.25 µM] |
| Cc1ccc(-c2c(-c3nn(C)c4ncnc(N5CC[C@H](N6CCCCC6)C5)c34)cnn2C)cc1 | inactive | inactive | – | – |
| N#Cc1ccc2[nH]cc(CCCCN3CCN(c4ccc5oc(C(N)=O)cc5c4)CC3)c2c1 | 11.6 µM (active) | 18.4 µM (active) | – | – |
| CC(C)=CC[C@H]1O[C@]2(O)C([C@H]3CCC4[C@@]5(C)CC[C@H](O[C@@H]6O[C@H](CO)[C@H](O)[C@H](O[C@@H]7O[C@H](CO)[C@@H](O)[C@H](O)[C@H]7O)[C@H]6O[C@@H]6O[C@@H](C)[C@H](O)[C@@H](O)[C@H]6O)C(C)(C)C5CC[C@@]4(C)[C@]3(C)[C@H]2O)[C@@]1(C)O (stereo partly drawn) | – | – | 84.2% [at 9.25 µM] | 80.7% [at 9.25 µM] |
| COC1CC(O[C@H]2CC[C@]3(C)C4CC[C@@]5(C)C(=O)[C@]4(CC[C@@H]3C2)CC[C@@H]5C2=CC(=O)OC2)OC(C)C1OC1OC(COC2OC(CO)C(O)C(O)C2O)C(O)C(O)C1O (stereo partly drawn) | 1.1 µM (active) | 1.23 µM (active) | – | – |
| CCn1c(-c2nonc2N)nc2c(C#CCO)ncc(OCCCN)c21 | 0.58 µM (active) | 1.84 µM (active) | – | – |
| CC(=O)O[C@H]1[C@H](O[C@H]2CC[C@]34C[C@]35CC[C@]3(C)[C@@H]([C@@]6(C)CC[C@@H](C(C)(C)O)O6)[C@@H](O)C[C@@]3(C)[C@@H]5C[C@H](O[C@@H]3O[C@H](CO)[C@@H](O)[C@H](O)[C@H]3O)[C@H]4C2(C)C)OC[C@@H](OC(C)=O)[C@@H]1O | inactive | inactive | – | – |
| COC(=O)C1=COC(OC2OC(CO)C(O)C(O)C2O)C2C(COC(=O)/C=C/c3ccc(O)c(O)c3)C(O)C(O)C12 (stereo not drawn) | inactive | inactive | – | – |
| C[C@@H]1O[C@@H](O[C@H]2[C@H](O[C@H]3[C@H](O[C@H]4CC[C@@]5(C)C(CC[C@]6(C)C5CC=C5[C@@H]7CC(C)(C)C[C@@H](O)[C@]7(C)CC[C@]56C)C4(C)C)O[C@H](C(=O)O)[C@@H](O)[C@@H]3O)O[C@H](C(=O)O)[C@H](O)[C@@H]2O)[C@H](O)[C@H](O)[C@H]1O (stereo partly drawn) | – | – | 101% [at 9.25 µM] | 89.8% [at 9.25 µM] |
| COc1c(O[C@@H]2O[C@H](CO)[C@@H](O)[C@H](O)[C@H]2O)c(CCC(=O)O)cc2ccoc12 | inactive | inactive | – | – |
| C[C@@H]1O[C@@H](O[C@H]2[C@H](O)[C@@H](O)[C@H](OC[C@H]3O[C@@H](OC(=O)[C@]45CCC(C)(C)C[C@H]4C4=CCC6[C@@]7(C)C[C@H](O)[C@H](O[C@@H]8O[C@H](CO)[C@@H](O)[C@H](O)[C@H]8O)[C@@](C)(C(=O)O)C7CC[C@@]6(C)[C@]4(C)CC5)[C@H](O[C@@H]4O[C@H](CO)[C@@H](O)[C@H](O)[C@H]4O)[C@@H](O)[C@@H]3O)O[C@@H]2CO)[C@H](O)[C@H](O)[C@H]1O (stereo partly drawn) | – | – | 103% [at 9.25 µM] | 87% [at 9.25 µM] |
| NCCCC[C@H](NC(=O)[C@@H]1Cc2ccccc2CN1C(=O)CCC(=O)c1ccccc1)C(=O)NCC(c1ccccc1)c1ccccc1 | 20.6 µM (active) | 13 µM (active) | – | – |
| Nc1ncnc2c1nc(Cl)n2C1OC2COP(=O)(O)OC2C1O (stereo not drawn) | 0.517 µM (active) | 0.461 µM (active) | – | – |
| C=CC(C)(O)CC/C=C(\C)C(=O)OC1C(O)C(CO)OC(OC(=O)C23CCC(C)(C)CC2C2=CCC4C5(C)CCC(OC6OC(COC7OCC(OC(C)=O)C(O)C7OC7OC(COC(C)=O)C(O)C(O)C7OC(C)=O)C(O)C(O)C6OC6OCC(O)C(O)C6O)C(C)(C)C5CCC4(C)C2(C)C(O)C3O)C1OC1OCC(OC2OCC(O)C(OC3OCC(O)C(O)C3O)C2O)C(O)C1O (stereo not drawn) | 0.631 µM (active) | 1.78 µM (active) | – | – |
| C[C@@H]1O[C@@H](O[C@@H]2[C@@H](O)[C@@H](O[C@]3(CO)O[C@H](CO)[C@@H](O)[C@@H]3OC(=O)/C=C/c3ccc(O)cc3)O[C@H](CO)[C@H]2OC(=O)/C=C/c2ccc(O)cc2)[C@H](O)[C@H](O)[C@H]1O[C@@H]1O[C@@H](C)[C@H](O[C@@H]2OC[C@](O)(CO)[C@H]2O)[C@@H](O)[C@H]1O | – | – | 90% [at 9.25 µM] | 102% [at 9.25 µM] |
